“And” between values parts separate entries of the source, which are not always exact repeats. Equal values may be shown once. Inconclusive results are not listed. Entries that show only a call come without a potency. Some structures have more than one record in an assay (separate samples or runs), and their calls can disagree. The source made the active and inactive calls. Unless noted, calls come from the whole dose curve.
Tests used:
[1] = qHTS assay to identify small molecule agonists of the vitamin D receptor (VDR) signaling pathway - cell viability counter screen (AID 743224; active = well fitted curve in the direction sought with a large enough effect in the repeat runs; an effect the other way counts as inactive or inconclusive; note: nearly all actives have a fitted effect of over 50% in size; note: potency is the fitted concentration of half-maximal effect)
Method in brief: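 Cells: VDR-bla, 2,000/well, settled 4 h. Treatment: compounds in DMSO, 16 h, 37C/5% CO2. Readout: CellTiter-Glo luminescence after 30 min RT.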

[2] = qHTS assay to identify small molecule antagonists of the vitamin D receptor (VDR) signaling pathway - cell viability counter screen (AID 743225; active = well fitted curve in the direction sought with a large enough effect in the repeat runs; an effect the other way counts as inactive or inconclusive; note: nearly all actives have a fitted effect of over 50% in size; note: potency is the fitted concentration of half-maximal effect)
Method in brief: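 HEK293T VDR-bla; cpd + 1a,25-(OH)2D3 3 nM final, 16 h 37C/5% CO2; B/G FRET substrate 2 h RT; then CellTiter-Glo 30 min RT, luminescence.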

[3] = qHTS assay to identify small molecule agonists of the NFkB signaling pathway - cell viability counter screen (AID 1159515); note: nearly all actives have a fitted effect of over 55% in size; note: potency is the fitted concentration of half-maximal effect
Method in brief: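 Cells are seeded (2,000 NFkB-bla ME-180 per well), rested overnight, and dosed with DMSO-dissolved compounds for 5 hr at 37 C. Viability is then read by CellTiter-Glo luminescence after 30 min at room temperature.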

[4] = qHTS assay to identify small molecule agonists of the endoplasmic reticulum stress response signaling pathway (AID 1159516; active = well fitted activation curve with a large enough effect in the signal ratio in the repeat runs, not every such curve was filed as active; the % refers to the signal ratio)
Method in brief: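 Cells are seeded at 1,500 per well and incubated overnight. Compounds in DMSO are added for 5 hr at 37 C, then beta-lactamase FRET substrate for 2 hr at room temperature, and fluorescence at 460 and 530 nm is measured.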

[5] = qHTS assay to identify small molecule agonists of the endoplasmic reticulum stress response signaling pathway - cell viability counter screen (AID 1159517); note: nearly all actives have a fitted effect of over 50% in size; note: potency is the fitted concentration of half-maximal effect
Method in brief: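 ESRE-bla HeLa cells (1,500/well) were plated overnight at 37 C and exposed to compounds for 5 hr. After the 2 hr beta-lactamase substrate read, CellTiter-Glo went into the same wells, and luminescence was read after 30 min at room temperature.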

[6] = qHTS assay to identify small molecule antagonists of the retinoid-related orphan receptor gamma (ROR-gamma) signaling pathway - cell viability counter screen (AID 1159520; active = well fitted curve in the direction sought with a large enough effect in the repeat runs; an effect the other way counts as inactive or inconclusive; note: nearly all actives have a fitted effect of over 50% in size; note: potency is the fitted concentration of half-maximal effect)
Method in brief: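 Cytotoxicity was read from cellular ATP (CellTiter-Glo luminescence) after 16 hr at 37 C with 1 uM doxycycline induction. The inducer was added 2 hr after compound transfer to Tet-on ROR gamma CHO cells.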

[7] = target: Nuclear receptor ROR-gamma (Homo sapiens) (UniProt P51449); assay: qHTS assay to identify small molecule antagonists of the retinoid-related orphan receptor gamma (ROR-gamma) signaling pathway (AID 1159521; active = well fitted curve in the direction sought with a large enough effect in the repeat runs; an effect the other way counts as inactive or inconclusive; note: nearly all actives have a fitted effect of over 50% in size; note: potency is the fitted concentration of half-maximal effect)
Method in brief: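 Cells were plated, rested 4 h at 37 C, exposed to compounds for 2 h, then given 1 uM final doxycycline hyclate to induce RORγ expression. After 16 h, ONE-Glo luminescence from the ROR response element reporter was measured.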

[8] = qHTS assay to identify small molecule agonists of the AP-1 signaling pathway - cell viability counter screen (AID 1159525); note: nearly all actives have a fitted effect of over 55% in size; note: potency is the fitted concentration of half-maximal effect
Method in brief: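 Intracellular ATP by Cell Titer Glo luminescence (30 min, RT) in the same ME-180 AP-1-bla wells after the 5 h compound exposure at 37 °C. Normalised to tetra n-octyl ammonium bromide and DMSO controls.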

[9] = qHTS assay to identify small molecule agonists of the AP-1 signaling pathway (AID 1159526)
[10] = target: Retinoic acid receptor RXR-alpha (Homo sapiens) (UniProt P19793); assay: qHTS assay to identify small molecule agonists of the RXR signaling pathway (AID 1159527); note: nearly all actives have a fitted effect of over 35% in size
Chain of Retinoic acid receptor RXR-alpha (Homo sapiens) (P19793 whole entry, looked up): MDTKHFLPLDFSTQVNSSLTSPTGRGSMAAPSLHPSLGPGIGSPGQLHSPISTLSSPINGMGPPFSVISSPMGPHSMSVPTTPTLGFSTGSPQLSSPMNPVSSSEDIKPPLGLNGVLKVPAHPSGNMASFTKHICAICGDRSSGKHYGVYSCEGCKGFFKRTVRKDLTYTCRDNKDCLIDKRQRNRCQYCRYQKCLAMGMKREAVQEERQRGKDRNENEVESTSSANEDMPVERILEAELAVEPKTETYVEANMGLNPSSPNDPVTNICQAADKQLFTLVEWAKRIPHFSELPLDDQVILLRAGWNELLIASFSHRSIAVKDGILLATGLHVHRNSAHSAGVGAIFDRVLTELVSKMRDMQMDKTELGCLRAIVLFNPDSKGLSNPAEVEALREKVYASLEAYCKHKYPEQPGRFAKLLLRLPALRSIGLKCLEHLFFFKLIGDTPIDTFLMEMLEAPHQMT
Method in brief: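 Cells plated at 2,000/well, rested 5 hr at 37 C, pin-dosed with DMSO compound solutions, incubated 16 hr, then loaded with B/G FRET substrate for 2 hr at RT before dual-emission fluorescence reading.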

SMILES | Potency [1] | Potency [2] | Potency [3] | Potency [4] | Potency [5] | Potency [6] | Potency [7] | Potency [8] | outcome [9] | Potency [10]
O=C1CCCO1 | inactive | inactive | inactive | inactive | inactive | inactive | inactive | inactive | inactive | 
CCCCCCCC[N+](C)(CCCCCCCC)CCCCCCCC | 6.15 µM (active) and 3.09 µM (active) and 5.49 µM (active) | 5.48 µM (active) and 6.93 µM (active) and 6.16 µM (active) | 17.3 µM (active) and 24.5 µM (active) | inactive | inactive and 13.8 µM (active) and 21.9 µM (active) | 24.3 µM (active) and 21.7 µM (active) and 10.9 µM (active) | 4.32 µM (active) and 2.17 µM (active) and 6.11 µM (active) | 17.3 µM (active) and 13.8 µM (active) and 19.5 µM (active) |  | 
N#Cc1c(Cl)c(Cl)c(Cl)c(C#N)c1Cl | 1.91 µM (active) and 1.95 µM (active) | 6.79 µM (active) and 8.71 µM (active) | inactive |  | 5.39 µM (active) and 5.49 µM (active) | 1.51 µM (active) and 864 nM (active) | 1.9 µM (active) and 1.22 µM (active) | 7.76 µM (active) |  | 
O=C1C(Cl)=C(Cl)C(=O)c2ccccc21 | 4.38 µM (active) and 9.77 µM (active) | 6.94 µM (active) and 12.3 µM (active) | 21.9 µM (active) and 12.3 µM (active) |  | 19.6 µM (active) and 49 µM (active) | 5.46 µM (active) and 5.45 µM (active) | 4.87 µM (active) and 12.2 µM (active) | 11 µM (active) and 19.5 µM (active) |  | 
CCC[CH2][Sn]([Cl])([Cl])[CH2]CCC | 249 nM (active) and 77.6 nM (active) | 1.11 µM (active) and 275 nM (active) | 3.13 µM (active) and 2.45 µM (active) |  | 125 nM (active) and 38.9 nM (active) | 155 nM (active) and 122 nM (active) | 77.9 nM (active) and 96.9 nM (active) |  |  | 
COc1ccc(O)c(C(C)(C)C)c1 | inactive | inactive | inactive | inactive | inactive | inactive |  | inactive | inactive | inactive
CN(C)c1ccccc1 | inactive | inactive | inactive | inactive | inactive | inactive |  | inactive | inactive | inactive
CC(C)COC(=O)c1ccccc1C(=O)OCC(C)C | inactive | inactive | inactive | inactive | inactive | inactive | inactive | inactive |  | inactive
CCOP(=S)(OCC)SCSC(C)(C)C | inactive | inactive | inactive | inactive | inactive | inactive |  | inactive | inactive | inactive
c1ccc2c(c1)Nc1ccccc1S2 | inactive | inactive | inactive | inactive | inactive | inactive | inactive | inactive |  | inactive
CCOP(=S)(OCC)OP(=S)(OCC)OCC | inactive | inactive | inactive | inactive | inactive | inactive | inactive | inactive | inactive | 
Cl | inactive | inactive | inactive | inactive | inactive | inactive |  | inactive | inactive | inactive
[Cl-].[Cl-].[Cl-].[Fe+3] | inactive | inactive | inactive | inactive | inactive | inactive |  | inactive | inactive | inactive
CCCCC(C#N)(Cn1cncn1)c1ccc(Cl)cc1 (configuration not stated) | inactive | inactive | inactive | inactive | inactive | inactive |  | inactive | inactive | 
